The source of these data is PubChem BioAssay (Tox21).

Where “and” joins values, the source holds several entries; their conditions need not be identical. Identical values can stand only once. Inconclusive results are not listed. Some compounds were tested as several samples or in several runs, with calls that do not always agree. Calls of active or inactive are those of the source. Unless noted, calls follow the shape of the dose curve; as a rule, active = well fitted curve in the direction sought with a large enough effect in the repeat runs; inconclusive = weak or mixed curves; inactive = no such curve, though single readings can be large; an effect the other way counts as inactive or inconclusive.

Assay [1] is described as follows: qHTS assay to identify small molecule agonists of H2AX (AID 1224845; active = well fitted activation curve with a large enough effect in the signal ratio in the repeat runs, not every such curve was filed as active; the % refers to the signal ratio). The method, boiled down: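 Phospho-H2AX Ser139 measured by HTRF (ex 320 nm; em 665 and 620 nm) after 24 hr antibody incubation. Compounds, 15 concentrations, 0.76% DMSO, were applied to CHO-K1 cells for 3hr at 37C before lysis.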
(Quantitative high-throughput screening tests each substance at several concentrations.)

The nature of assay [2]: qHTS assay to identify small molecule agonists of the hypoxia (HIF-1) signaling pathway (AID 1224846; active = well fitted activation curve with a large enough effect in the signal ratio in the repeat runs, not every such curve was filed as active; the % refers to the signal ratio). The gist of the method:
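A low-serum medium (0.5% dialyzed FBS) holding 2,000 HRE-bla ME-180 cells per well is preincubated for 5 hrs, dosed with compounds by pintool, and kept a further 17 hrs at 37C, 5% CO2 before CCF4-AM FRET detection of beta-lactamase.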

The nature of assay [3]: qHTS assay to identify small molecule agonists of H2AX - cell viability counter screen (AID 1224847; calls by dose curve; also: nearly all actives have a fitted effect of over 30% in size; also: potency is read from the fitted curve at half-maximal effect). The gist of the method: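 For this counter screen, overnight-attached CHO-K1 cells received test compounds (15 concentrations, 0.76% DMSO final); 3 hr later at 37C, CellTiter-Glo reagent was added and luminescence recorded after 30 min at room temperature.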
Assay [4] in a line: qHTS assay to identify small molecule antagonists of the estrogen related receptor (ERR) signaling pathway from Tox21 library (AID 1224848). Also: nearly all actives have a fitted effect of over 50% in size. The method, boiled down:
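Antagonist-mode screen of the Tox21 10K library in an NTP-provided ERR reporter cell line; 18 h compound exposure at 37 C, luminescence measured with ONE-Glo.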

Assay [5] can be described thus: qHTS assay to identify small molecule agonists of the estrogen related receptor (ERR) signaling pathway from Tox21 library (AID 1224849; calls by dose curve; also: nearly all actives have a fitted effect of over 15% in size). As to conditions: ERR reporter cell line, ONE-Glo luciferase, 18 h. The gist of the method:
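Screening used an NTP-provided ERR luciferase cell line. Compounds in DMSO were added 6 h after seeding and left 18 h at 37 C before a 30 min ONE-Glo step and luminescence reading.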

The nature of assay [6]: qHTS RealTime-Glo MT Cell Viability Assay in HepG2 cells - 24 hour (AID 1224867). Also: nearly all actives have a fitted effect of over 50% in size. Also: potency is read from the fitted curve at half-maximal effect. The method, boiled down:
(§1)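 qHTS, HepG2, 600 cells/well, RealTime-Glo (NanoLuc + prosubstrate) added with cells; 5 h preincubation; DMSO compound addition; 37 C; luminescence at 0/8/16/24/32/40 h.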

Assay [7] is described as follows: qHTS RealTime-Glo MT Cell Viability Assay in HEK293 cells - 32 hour (AID 1224868). Also: top concentration of the series differs between compounds; nearly all actives have a fitted effect of over 50% in size. The method, boiled down:
(§2)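 Assay medium contained NanoLuc luciferase plus cell-permeant prosubstrate, added with HEK293 cells at 600 cells/well. After 5 h at 37 C/5% CO2 compounds were added; plates stayed at 37 C for 40 h with serial luminescence reads.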

Assay [8] is described as follows: A CellTox Green Cytotoxicity Assay to monitor cytotoxicity in HEK293 cells - 0 hour (AID 1224869). Also: nearly all actives have a fitted effect of over 50% in size. The method, boiled down: (§3)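 Fluorescence intensity, read at 0, 8, 16, 24, 32 and 40 h of compound treatment, reflected dye binding to DNA of dead HEK293 cells; compounds (23 nL, DMSO) were added 5 h after plating cells with reagent.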
The nature of assay [9]: qHTS RealTime-Glo MT Cell Viability Assay in HepG2 cells - 40 hour (AID 1224870). Also: nearly all actives have a fitted effect of over 50% in size. Also: potency is read from the fitted curve at half-maximal effect. The gist of the method:
(§4)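 Real-time viability: cells seeded at 600 per well together with NanoLuc and cell-permeant prosubstrate, compounds added after 5 h incubation. Luminescence tracked at 0, 8, 16, 24, 32 and 40 h of exposure.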

Assay [10] is described as follows: A CellTox Green Cytotoxicity Assay to monitor cytotoxicity in HEK293 cells - 40 hour (AID 1224871). Also: nearly all actives have a fitted effect of over 45% in size. Also: potency is read from the fitted curve at half-maximal effect. The method, boiled down: as §3
Assay [11] can be described thus: qHTS RealTime-Glo MT Cell Viability Assay in HEK293 cells - 16 hour (AID 1224872). Also: nearly all actives have a fitted effect of over 50% in size. Also: potency is read from the fitted curve at half-maximal effect. The method, boiled down: as §2
The nature of assay [12]: qHTS RealTime-Glo MT Cell Viability Assay in HepG2 cells - 8 hour (AID 1224873). Also: nearly all actives have a fitted effect of over 55% in size. Also: potency is read from the fitted curve at half-maximal effect. The method, boiled down: as §4
The nature of assay [13]: qHTS RealTime-Glo MT Cell Viability Assay in HEK293 cells - 40 hour (AID 1224874). Also: nearly all actives have a fitted effect of over 50% in size. As to conditions: RealTime-Glo luminescence; max response: stronger effect = lower value. The gist of the method: (§5)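 Viable HEK293 cells reduce a cell-permeant prosubstrate; the product diffuses out and is consumed by NanoLuc in the medium to give light. Compounds went in after a 5 h incubation and plates were read over the treatment course.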

A short description of assay [14]: A CellTox Green Cytotoxicity Assay to monitor cytotoxicity in HEK293 cells - 24 hour (AID 1224875). Also: nearly all actives have a fitted effect of over 45% in size. Also: potency is read from the fitted curve at half-maximal effect. The method, boiled down:
as §3

Assay [15] in a line: A CellTox Green Cytotoxicity Assay to monitor cytotoxicity in HepG2 cells - 16 hour (AID 1224876). Also: nearly all actives have a fitted effect of over 45% in size. Also: potency is read from the fitted curve at half-maximal effect. The method, boiled down: (§6)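 Using 1536-well format, dye-containing HepG2 suspension was seeded, allowed 5 h at 37 C/5% CO2, dosed by pintool with compounds, positive and negative controls, and imaged for fluorescence across 40 h.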
A short description of assay [16]: qHTS RealTime-Glo MT Cell Viability Assay in HepG2 cells - 32 hour (AID 1224877). Also: nearly all actives have a fitted effect of over 55% in size. Also: potency is read from the fitted curve at half-maximal effect. The method, boiled down:
as §1

Assay [17] in a line: A CellTox Green Cytotoxicity Assay to monitor cytotoxicity in HepG2 cells - 24 hour (AID 1224878). Also: nearly all actives have a fitted effect of over 45% in size. Also: potency is read from the fitted curve at half-maximal effect. The method, boiled down: as §6
The nature of assay [18]: qHTS RealTime-Glo MT Cell Viability Assay in HEK293 cells - 0 hour (AID 1224880). The method, boiled down: as §5
A short description of assay [19]: qHTS assay to identify small molecule agonists of the hypoxia (HIF-1) signaling pathway - cell viability counter screen (AID 1224844; calls by dose curve; also: nearly all actives have a fitted effect of over 50% in size; also: potency is read from the fitted curve at half-maximal effect). The method, boiled down: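 Cells (HRE-bla ME-180, 2,000 per well) sat 5 hrs at 37C, got compound for 17 hrs, were read for CCF4-AM FRET, and were finally lysed with CellTiter-Glo for a 30 min room-temperature luminescence read.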

Assay [20] can be described thus: A CellTox Green Cytotoxicity Assay to monitor cytotoxicity in HepG2 cells - 40 hour (AID 1224879). Also: nearly all actives have a fitted effect of over 40% in size. Also: potency is read from the fitted curve at half-maximal effect. The method, boiled down:
as §6
% is scaled to controls: 0 for no effect and ±100 for the full control effect.

As for `C=CCOCC1CO1` (stereo not drawn), the Potency entry in [1], in assay [3], in [4], in [6], in assay [7] and in assay [8] was “inactive” each time. Besides, the Potency result in assay [9], in assay [10], in assay [11], in [12], in [14] and in assay [15] was “inactive” throughout. Also, the Potency entry in [16] and in assay [17] was “inactive” each time. Further, the outcome in assay [2] and in assay [18] was inactive. Also, the activity change, positive = activation in assay [5] (at 92.4 µM (top of the series)) was -3.54% (inactive). Further, the max response in [13] was -8.98% (inactive).
As for `CN1CC[C@]23c4c5ccc(O)c4O[C@H]2[C@@H](O)CC[C@H]3[C@H]1C5`, the Potency entry in assay [19], in assay [7], in assay [8], in assay [9], in [11] and in assay [12] was “inactive” throughout. Also, the Potency entry in assay [15], in assay [16], in [17] and in [20] was “inactive” each time. Besides, the outcome in assay [2] and in assay [18] was inactive. For the same molecule, in assay [13], the max response was -1.3% (inactive).
`COc1ccc2c(c1OC)C(=O)O[C@H]2[C@@H]1c2cc3c(cc2CCN1C)OCO3`: the Potency result in [19], in assay [3], in assay [6], in [7], in [9] and in [11] was “inactive” throughout. Besides, the Potency entry in assay [12], in assay [14], in assay [15], in assay [16], in [17] and in assay [20] was “inactive” throughout. Besides, in assay [13], the max response was 4.68% (inactive). Further, in [18], the call was inactive.
As for `CC(C)(C)CC(C)(C)c1ccc(O)cc1`, the Potency in [19] is 38.9 µM (active) and inactive; in [3], 4.5 µM (active) and 39.1 µM (active); in assay [6], 46.2 µM (active) and inactive; in [9], 49 µM (active) and inactive; in [10], 30.9 µM (active) and 21.3 µM (active); in assay [11], 12.3 µM (active). The Potency in [12] is 21.9 µM (active); in assay [14], 13.8 µM (active) and 21.3 µM (active); in assay [15], 27.5 µM (active) and 10.7 µM (active); in assay [16] it was 43.6 µM (active) and inactive; in assay [17] it was 19.5 µM (active) and 13.4 µM (active); in assay [20], 17.4 µM (active) and 15.1 µM (active). The Potency entry in [7] and in assay [8] was “inactive” in each case. In addition, the max response in assay [13] is -17% (inactive). The molecule was classed as inactive in assay [18].
Consider `CCC1CCC(=O)O1` (stereo not drawn), for which the Potency entry in assay [19], in assay [3], in assay [6], in assay [7], in assay [8] and in assay [9] was “inactive” each time. The Potency result in [10], in [11], in assay [12], in assay [14], in [15] and in assay [16] was “inactive” each time. In addition, the Potency result in [17] was “inactive”. The outcome in assay [2] and in [18] was inactive. Further, the max response in assay [13] is 8.21% (inactive).
`CCOC(=O)C1OC1(C)c1ccccc1` (stereo not drawn): the Potency entry in assay [19], in assay [3], in assay [6], in assay [7], in [8] and in assay [9] was “inactive” throughout. In addition, the Potency entry in [10], in [11], in assay [12], in [14], in [15] and in assay [16] was “inactive” in each case. Further, the Potency result in assay [17] is “inactive”. Further, the molecule was called inactive in assay [2] and in assay [18]. Also, in assay [13], the max response is 0.105% (inactive) and 2.55% (inactive).
Turning to `CCCC(C)(COC(N)=O)COC(=O)NC(C)C` (stereo not drawn), the Potency result in assay [1], in assay [3], in assay [4], in [6], in [7] and in assay [8] was “inactive” throughout. Moreover, the Potency entry in [9], in assay [11], in assay [12], in assay [14], in [15] and in assay [16] was “inactive” each time. Besides, the Potency result in assay [17] and in assay [20] was “inactive” each time. Moreover, the outcome in [2] and in assay [18] was inactive. Besides, the activity change, positive = activation in [5] (at 42.5 µM (top of the series)) was 0.487% (inactive); in [5] (at 92.4 µM (top of the series)), -2.02% (inactive). In assay [13], the max response is -11.3% (inactive) and 0.58% (inactive).
As for `C[N+](C)(C)CC1CO1` (stereo not drawn), the Potency result in [19], in assay [3], in assay [6], in assay [7], in assay [8] and in [9] was “inactive” in each case. In addition, the Potency result in [10], in [11], in assay [12], in assay [15], in assay [16] and in assay [17] was “inactive” in each case. In addition, in assay [20], the Potency result was “inactive”. Further, the result in assay [2] and in assay [18] was inactive. In assay [13], the max response is 5.73% (inactive).
Take `FC(Cl)(Cl)C(F)(Cl)Cl`: the Potency result in assay [19], in assay [6], in assay [7], in [8], in assay [9] and in assay [10] was “inactive” each time. The Potency entry in [11], in [12], in assay [14], in assay [15], in assay [16] and in [17] was “inactive” each time. Moreover, the Potency result in [20] is “inactive”. For the same molecule, the molecule was classed as inactive in [2] and in [18]. For the same molecule, the max response in assay [13] is -10.6% (inactive).
`CCCBr`: the Potency result in assay [19], in [6], in assay [7], in assay [9], in assay [10] and in assay [11] was “inactive” throughout. Further, the Potency entry in assay [12], in assay [14], in assay [15], in assay [16], in assay [17] and in assay [20] was “inactive” throughout. Besides, the molecule was classed as inactive in assay [2] and in [18]. In addition, the max response in assay [13] was -3.27% (inactive).
Take `Cc1nc(N(C)C)nc(OC(=O)N(C)C)c1C`: the Potency result in assay [19], in assay [3], in assay [6], in assay [7], in assay [8] and in assay [9] was “inactive” in each case. Besides, the Potency result in assay [10], in [11], in assay [12], in assay [14], in assay [15] and in assay [16] was “inactive” throughout. For the same molecule, the Potency result in assay [17] and in assay [20] was “inactive” each time. The call in assay [2] and in assay [18] was inactive. Also, the max response in [13] was 2.7% (inactive).
Consider `CCNC(=O)NC(=O)/C(C#N)=N/OC`, for which the Potency result in [19], in assay [4], in assay [6], in assay [7], in [8] and in assay [9] was “inactive” throughout. Also, the Potency result in assay [11], in [12], in assay [14], in [15], in assay [16] and in [17] was “inactive” throughout. Besides, the Potency entry in assay [20] was “inactive”. The result in [2] and in assay [18] was inactive. For the same molecule, the activity change, positive = activation in assay [5] (at 92.4 µM (top of the series)) is -6.66% (inactive). In assay [13], the max response was 18.1% (inactive).
